The text below walks through data of PubChem BioAssay (NCI).

Structures are written as SMILES. The panel holds about 83,000 compounds, 20% with a hit somewhere; the sample as a whole holds those more often.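 Each cell line was grown in a 96-well plate and treated with one concentration of compound for 48 hours. Values below 10 were considered active.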 A number with no mark means an inactive call. Activity calls are given as the source filed them.

The test system of this test is HL-60(TB) leukemia. The test is described as follows: NCI-60 one-dose screen, 48 h (100 = growth as untreated, 0 = no growth, -100 = all killed). Particulars: 10 µM unless noted.
On to `O=c1[nH]c2ccccc2cc1CSc1ccccc1Nc1nccc(-c2ccc3c(c2)OCO3)n1`, for which the growth was 98%.

As for `COc1cc(C2CC(c3cc(OC)c(OC)c(OC)c3)=NN2c2ccccc2)ccc1OCc1ccc(C)cc1` (stereo not given), the growth was 101%.

As to `N#Cc1ccc(/C=N/NC(=O)c2[nH]c3ccc(Br)cc3c2-c2ccccc2)o1`, the growth was -25.1% (active).

As for `O=C(Nc1ccc(Cl)c(C(F)(F)F)c1)c1cncc(C#Cc2cnc3ccc(N4CCOCC4)nn23)c1`, the growth is -21.7% (active). On to `O=C(COc1ccc(/C=C2/C(=O)Nc3ccc(Cl)cc32)cc1)Nc1ccc(Br)cc1`, for which the growth is 10.3%. The value for `CCCCc1c(Nn2cnnn2)no[n+]1[O-]` was 37.9%; that for `O=C(CSc1nnc(-c2ccc3nc(-c4ccc(Cl)cc4)[nH]c3c2)o1)Nc1ccc(Cl)cc1` was -20.9% (active). As to `O=C(Nc1nc2ccc([N+](=O)[O-])cc2s1)Nc1ccccc1I`, the growth is -1.54% (active). Consider `CN1C(=O)C(O)(CC(=O)c2cc3ccccc3oc2=O)c2ccccc21` (stereo not given), for which the growth was 84.4%. As for `COc1cc(Nc2nc(O)c(/C=C3\C=Nc4ccccc43)s2)cc(OC)c1OC`, the growth is -16% (active).

Take `COc1ccc(NC(=O)N/N=C/c2c[nH]c3ccccc23)cc1`: the growth was 1.79% (active). The value for `Cc1cccc(NC(=O)CN2CCN(c3ncnc4c3cnn4-c3ccccc3)CC2)c1` was 88.3%; that for `Cc1cn(-c2cc(NC(=O)c3ccc(C)c(-n4cc(-c5cnc6cccnn56)nn4)c3)cc(C(F)(F)F)c2)cn1` was 24.9%; that for `CCCn1c(NC(=O)c2cccc(C(N)=O)c2)nc2cc(CN3CCCCC3)ccc21` was 91.4%. The value for `Oc1ccc(Cl)c(Nc2nc(SCCN3CCOCC3)nc3c2cnn3CC(Cl)c2ccc(Br)cc2)c1` (stereo not given) was -36.2% (active).

Regarding `COc1ccc2[nH]c(O)c(N=NC(=O)Cn3c(-c4ccccc4)nc4cc(C)ccc43)c2c1`, the growth was -50.8% (active). Take `O=C(NCCCCCCCCCC[P+](c1ccccc1)(c1ccccc1)c1ccccc1)c1ccc(-n2nc(-c3ccccc3O)nc2-c2ccccc2O)cc1`: the growth is -29.8% (active). `Nc1nnc(CS(=O)(=O)c2ccccc2)s1`: the growth was 105%. For the compound `O=C(Nc1ccc(Cl)c([N+](=O)[O-])c1)Nc1ccc(Cl)c([N+](=O)[O-])c1`, the growth is 2.93% (active). The value for `COc1cnc2c(c1)C(=O)c1c-2n(CCCNC(C)C)c(=O)c2cc(OC)c(OC)cc12` was 62.8%. Then `Cc1ccc(S(=O)(=O)N(CCn2ccnc2[N+](=O)[O-])CCn2ccnc2[N+](=O)[O-])cc1`, with 94.6%. Turning to `COc1c(F)ccc(C(=O)Nc2ccc3nc(NC(=O)C4CCCN(S(=O)(=O)c5cccc(C(F)(F)F)c5)C4)sc3c2)c1F` (stereo not given), the growth is 72.1%. `O=C(NC(=S)N1CCN(c2ncnc3c2cnn3-c2ccccc2)CC1)c1ccc(F)cc1`: the growth was 64.8%. The value for `CC1(C)CC(=O)C2=C(C1)N(Cc1ccc(C(=O)O)cc1)C1=C(C(=O)CC(C)(C)C1)C2c1ccc(Cl)cc1` was 107%; that for `Cn1cc(-c2cc3nc(-c4c[nH]c5ccc(Cl)cc45)cc(N)n3n2)c2ccccc21` was -34.2% (active); that for `C#C[C@]1(O)CC[C@H]2[C@@H]3CC=C4c5sc(Nc6ccc(N(C)C)cc6)nc5CC[C@]4(C)[C@H]3CC[C@@]21C` was -26.1% (active). Turning to `COc1cccc(C(=O)CSc2nc(-c3ccc(OCc4ccccc4)c(OC)c3)c(C#N)c(=O)[nH]2)c1`, the growth was 97.2%.

`COCOc1cc2c(=O)c(C)c(C(=O)N[C@@H](Cc3ccccc3)C(O)C(=O)NCc3ccccc3)oc2cc1OC` (stereo not given in full): the growth was 99.2%. The value for `COc1ccc(N2N=C(c3ccc4c(c3)OCCO4)CC2c2cccc(NC(=O)CCCNS(=O)(=O)c3ccc(F)cc3)c2)cc1` (stereo not given) was 80.5%; that for `O=c1c2ccccc2nc(COc2ccccc2)n1/N=C/c1ccc(N2CCCC2)cc1` was 101%; that for `O=C(N/N=C/c1ccsc1)c1[nH]c2ccc(Br)cc2c1-c1ccccc1` was -33.7% (active).

For `CC1=C(C(=O)Nc2ccccc2)C(c2cccc(Cl)c2Cl)n2c(nc3ccccc32)N1` (stereo not given), the growth was 9.78% (active). The value for `O=C(Cc1ccc2c(c1)CN(C1CCC(=O)NC1=O)C2=O)NCCc1ccccc1` (stereo not given) was -19.2% (active); that for `CN(C)CCCNC(=S)Nc1ccc(/C=C/c2ccc(Cl)cc2)cc1` was -22.4% (active).

Consider `COc1c(F)ccc(C(=O)Nc2ccc3nc(NC(=O)C4CCCN(S(=O)(=O)c5cccc(Cl)c5)C4)sc3c2)c1F` (stereo not given), for which the growth is 76.8%. On to `COc1cc(/C=C2\C(=N)N=C(SCc3nc4ccccc4[nH]3)NC2=O)ccc1O`, for which the growth was 83.7%.

For the compound `CC1(C)CC[C@]2(C(=O)O)CC[C@]3(C)C(=CCC4[C@@]5(C)C[C@@H](O)[C@@H]6OC(c7cccc(F)c7)OC[C@@]6(C)C5CC[C@]43C)C2C1` (stereo not given in full), the growth was 9.5% (active). The value for `Cc1cc(=O)oc2cc(OCCCCOc3ccc(/C=C/C(=O)Nc4ccccc4N)cc3)ccc12` was 0.47% (active). The value for `COc1ccc(C(=O)COc2ccc(NC(=O)Nc3ccc(Cl)c(C(F)(F)F)c3)cc2)cc1` was 19%. The value for `O=C(O)c1ccc(-c2ccc(/C=N/NC(=O)c3[nH]c4ccc(Br)cc4c3-c3ccccc3)s2)cc1` was -5.49% (active).
